Experimental findings from the antibiotic and cytotoxicity screens of Wong et al. (2023) are described below.

The structures appear in SMILES notation. Among all 39,000 compounds or so, about 1,500 (3.8%) were called active. Shown is part of a subset that was picked to be rich in actives.

This assay has as its system HSkMC (human skeletal muscle cells). Nature of the assay: cytotoxicity call (relative viability < 0.9). The settings on record: 10 µM.
In the case of `Cc1noc(C)c1S(=O)(=O)Nc1ccc2c(c1)C(=O)N([C@@H](C)CO)C[C@@H](C)[C@@H](CN(C)S(=O)(=O)c1cn(C)cn1)O2`, the cytotoxicity call was “inactive”.
Then `C[C@@H]1CN([C@@H](C)CO)C(=O)Cc2cc(NC(=O)NC3CCCCC3)ccc2O[C@@H]1CN(C)Cc1ccc(Cl)c(Cl)c1`, with “inactive”; and `CC(C)NC(=O)Nc1ccc2c(c1)C(=O)N([C@@H](C)CO)C[C@@H](C)[C@H](CN(C)S(=O)(=O)c1cn(C)cn1)OCCCC[C@@H](C)O2`, with “inactive”; and `Cc1noc(C)c1S(=O)(=O)Nc1ccc2c(c1)C(=O)N([C@@H](C)CO)C[C@H](C)[C@@H](CN(C)Cc1ccc(Cl)c(Cl)c1)OCCCC[C@H](C)O2`, with “inactive”.
On to `C[C@H](CO)N1C[C@H](C)[C@@H](CN(C)S(C)(=O)=O)Oc2cc(C#CCN(C)C)ccc2S1(=O)=O`, for which the cytotoxicity call was “inactive”.
Next, `O=C(Cn1ccc([N+](=O)[O-])n1)n1cccn1`: “inactive”.
Next, `CC(C)NC(=O)Nc1ccc2c(c1)CC(=O)N([C@H](C)CO)C[C@H](C)[C@@H](CN(C)S(=O)(=O)c1ccc(Cl)cc1)O2`: “inactive”; `O=C(/C=C/c1cc2c(cc1Br)OCCO2)c1c(-c2ccccc2)c2cc(Cl)ccc2[nH]c1=O`: “active”.
Next, `O=C(C[C@@H]1C[C@@H]2c3cc(NC(=O)c4ccc5c(c4)OCO5)ccc3O[C@@H]2[C@@H](CO)O1)NCc1ccc(Oc2ccccc2)cc1`: “active”; `C[C@H](CO)N1C[C@H](C)[C@@H](CN(C)S(=O)(=O)c2ccc(F)cc2)Oc2c(NC(=O)Nc3ccc(C(F)(F)F)cc3)cccc2C1=O`: “inactive”; `C[C@H](CO)N1C[C@H](C)[C@H](CN(C)C(=O)Nc2ccc3c(c2)OCO3)Oc2ccc(NC(=O)Nc3ccc(C(F)(F)F)cc3)cc2CC1=O`: “inactive”.
As to `COc1ccc(NC(=O)N(C)C[C@H]2Oc3ncc(C#CCN(C)C)cc3C(=O)N([C@@H](C)CO)C[C@@H]2C)cc1`, the cytotoxicity call is “inactive”.
Regarding `COc1ccc(NC(=O)Nc2ccc3c(c2)C(=O)N([C@H](C)CO)C[C@@H](C)[C@H](CN(C)S(=O)(=O)c2ccc(Cl)cc2)OCCCC[C@@H](C)O3)cc1`, the cytotoxicity call was “inactive”.
`C[C@H](CO)N1C[C@H](C)[C@H](CN(C)S(C)(=O)=O)Oc2c(NC(=O)CCCCCC(=O)Nc3ccccc3N)cccc2C1=O`: the cytotoxicity call was “inactive”.
On to `C[C@@H]1CN([C@@H](C)CO)C(=O)c2cccc(NC(=O)Nc3ccc(C(F)(F)F)cc3)c2O[C@@H]1CN(C)Cc1ccc(Cl)c(Cl)c1`, for which the cytotoxicity call is “active”.
Next, `C[C@H]1CN([C@@H](C)CO)C(=O)Cc2cc(NC(=O)Cc3cn(C)c4ccccc34)ccc2O[C@H]1CN(C)Cc1ccc(Oc2ccccc2)cc1`: “active”; `CC(C)c1c(O)ccc2c1CC[C@H]1C(C)(C)CCC[C@]21C`: “active”; `C[C@@H]1CCCCO[C@@H](CN(C)S(=O)(=O)c2ccc(F)cc2)[C@H](C)CN([C@H](C)CO)C(=O)c2cc(NS(=O)(=O)c3ccc(Cl)cc3)ccc2O1`: “inactive”.
Next, `C[C@@H]1CCCCO[C@H](CN(C)Cc2ccc(C(F)(F)F)cc2)[C@H](C)CN([C@H](C)CO)C(=O)c2cc(NC(=O)Nc3ccc(C(F)(F)F)cc3)ccc2O1`: “active”.
Next, `C[C@@H]1CN([C@H](C)CO)C(=O)c2cc(NC(=O)Nc3ccc(C(F)(F)F)cc3)ccc2O[C@@H](C)CCCCO[C@@H]1CN(C)S(=O)(=O)c1cccs1`: “inactive”; `CN1CCC2(CC1)CN(C(=O)CNC(N)=O)CCCN2C`: “inactive”; `NC(=O)CSc1ccccn1`: “inactive”.
On to `CN1CCN(S(C)(=O)=O)CC1`, for which the cytotoxicity call is “inactive”.
For the compound `COc1ccc(S(=O)(=O)Nc2ccc3c(c2)C(=O)N([C@H](C)CO)C[C@H](C)[C@H](CN(C)Cc2ccc(Cl)c(Cl)c2)O3)cc1`, the cytotoxicity call was “inactive”.
With `COCCN1CCO[C@@H]2CN(Cc3cnn(C)c3)C[C@@H]21`, the cytotoxicity call was “inactive”.
Regarding `C[C@@H]1CN([C@H](C)CO)C(=O)c2cc(NC(=O)Nc3ccc(F)cc3)ccc2O[C@@H](C)CCCCO[C@@H]1CN(C)C(=O)NC1CCCCC1`, the cytotoxicity call was “inactive”.
Next, `NC1CCN(Cc2ccccc2)CC1`: “inactive”; `C[C@@H]1CN([C@H](C)CO)C(=O)c2cc(NC(=O)c3ccncc3)ccc2O[C@@H](C)CCCCO[C@@H]1CN(C)C(=O)C1CCCCC1`: “inactive”; `Cc1ccc(S(=O)(=O)N(C)C[C@@H]2OCCCC[C@@H](C)Oc3ccc(NC(=O)Nc4cccc5ccccc45)cc3C(=O)N([C@H](C)CO)C[C@@H]2C)cc1`: “inactive”.
Then `Cc1ccc(Oc2nnc(-c3cccs3)c3ccccc23)cc1`, with “inactive”.
Then `C[C@@H]1CCCCO[C@H](CN(C)C(=O)Nc2ccc3c(c2)OCO3)[C@H](C)CN([C@@H](C)CO)C(=O)c2cc(NC(=O)Nc3ccc(F)cc3)ccc2O1`, with “inactive”; and `C[C@H](CO)N1C[C@H](C)[C@H](CN(C)Cc2ccc(Cl)c(Cl)c2)Oc2ccc(NS(=O)(=O)c3ccccc3)cc2CC1=O`, with “inactive”.
With `Cc1noc(C)c1S(=O)(=O)N(C)C[C@H]1OCCCC[C@H](C)Oc2ccc(NS(=O)(=O)c3cn(C)cn3)cc2C(=O)N([C@H](C)CO)C[C@@H]1C`, the cytotoxicity call was “inactive”.
Next, `CN(C)CC(=O)N[C@H]1C=C[C@H](CC(=O)NCCN2CCCCC2)O[C@H]1CO`: “inactive”; `CC(C)[Si](C#C[Si](C(C)C)(C(C)C)C(C)C)(O[C@H](C)c1cn([C@H](C)c2ccccc2)nn1)C(C)C`: “inactive”.
Then `CO[C@H]1O[C@H](CO)[C@@H](OC(=O)Nc2ccc3c(c2)OCO3)[C@@H]2OC(=O)[C@H](Cc3cccc(Br)c3)C/C=C/C[C@@H](Cc3cccc(Br)c3)C(=O)O[C@@H]12`, with “inactive”; and `C[C@H](CO)N1C[C@H](C)[C@H](CN(C)Cc2ccc3c(c2)OCO3)OCCCC[C@H](C)Oc2ccc(NC(=O)Cc3ccccc3)cc2C1=O`, with “inactive”.
Then `CC(C)NC(=O)Nc1ccc2c(c1)C(=O)N([C@@H](C)CO)C[C@H](C)[C@H](CN(C)Cc1ccc(C(=O)O)cc1)O2`, with “inactive”; and `COc1ccc([Si](C)(C)[C@@H]2[C@@H](CCn3cc(CCO)nn3)O[C@]3(C(=O)N(Cc4cccc(N5C(=O)c6cccc7cccc5c67)c4)c4ccccc43)[C@H]2C)cc1`, with “active”; and `C[C@@H]1CN([C@@H](C)CO)C(=O)c2cccc(NC(=O)NC3CCCCC3)c2O[C@H]1CN(C)Cc1ccc(C(F)(F)F)cc1`, with “inactive”.
As to `C[C@@H]1CN([C@@H](C)CO)C(=O)c2cccc(NC(=O)c3ccncc3)c2O[C@H]1CN(C)Cc1ccc(C(=O)O)cc1`, the cytotoxicity call is “inactive”.
Next, `COc1ccc2c3c(n(c2c1)C)[C@@H](CO)N(C[C@]13CN(C1)C(=O)C)C(=O)CN1CCOCC1`: “inactive”.
Then `NCc1nncn1-c1ccccc1`, with “inactive”; and `CC(C)(C)S(=O)N1Cc2cc(C(=O)NCc3ccc4c(c3)OCO4)nc(-c3cccc(C#CCC4CCCC4)c3)c2[C@@H]1CCO` (stereo not given in full), with “inactive”; and `COc1ccc(NC(=O)N(C)C[C@H]2OCCCC[C@H](C)Oc3ccc(NC(=O)c4ccncc4)cc3C(=O)N([C@H](C)CO)C[C@@H]2C)cc1`, with “inactive”.
For `COCC#Cc1ccc([C@@H]2[C@H]3CN(C(=O)CN4CCOCC4)CC(=O)N3[C@H]2CO)cc1`, the cytotoxicity call was “inactive”.
Then `COc1ccc(CN(C)C[C@@H]2OCCCC[C@@H](C)Oc3ccc(NC(=O)Nc4ccc(F)cc4)cc3C(=O)N([C@@H](C)CO)C[C@H]2C)cc1`, with “inactive”; and `C[C@@H]1CCCCO[C@H](CN(C)S(=O)(=O)c2cn(C)cn2)[C@@H](C)CN([C@H](C)CO)C(=O)c2cc(NS(=O)(=O)c3ccc(F)cc3)ccc2O1`, with “inactive”.
Then `CC(C)NC(=O)Nc1ccc2c(c1)CC(=O)N([C@@H](C)CO)C[C@@H](C)[C@H](CN(C)Cc1ccc(Oc3ccccc3)cc1)O2`, with “inactive”; and `C[C@H]1CCCCO[C@H](CN(C)Cc2ccc(Cl)c(Cl)c2)[C@@H](C)CN([C@@H](C)CO)C(=O)c2cc(NC(=O)c3ccccc3)ccc2O1`, with “active”.
For the compound `COc1ccc([Si](C)(C)[C@@H]2[C@@H](CCn3cc([C@H](O)c4ccccc4)nn3)O[C@]3(C(=O)N(C)c4c(Br)cc(C)cc43)[C@H]2C)cc1`, the cytotoxicity call is “active”.
Then `COc1ccc(NC(=O)N(C)C[C@H]2Oc3ccc(NC(=O)Nc4cccc5ccccc45)cc3C(=O)N([C@@H](C)CO)C[C@H]2C)cc1`, with “inactive”.
Next, `COc1ccc(NC(=O)N2C[C@H](O)COC[C@H]3O[C@H](CC(=O)NCc4ccccc4OC)CC[C@@H]32)cc1`: “inactive”; `CC(C)NC(=O)N(C)C[C@H]1Oc2ccc(NC(=O)C3CCCCC3)cc2C(=O)N([C@H](C)CO)C[C@@H]1C`: “inactive”.
Next, `Cc1cc(C)c(-c2ccc(NC(=O)[C@H](Cc3ccc(C(=O)NCCS(=O)(=O)O)cc3)c3ccc(-c4ccc(C(C)(C)C)cc4)cc3)cc2)c(C)c1`: “active”; `Cc1cc(C)nc(NS(=O)(=O)c2ccc(NC(=O)c3cccn(OCc4ccc(F)cc4)c3=O)cc2)n1`: “inactive”; `O=C(C[C@H]1CC[C@@H]2[C@H](COC[C@H](O)CN2S(=O)(=O)c2ccccc2)O1)NCc1ccc(-c2ccccc2)cc1`: “inactive”.
For the compound `C[C@@H]1CCCCO[C@@H](CN(C)Cc2ccc(Cl)c(Cl)c2)[C@@H](C)CN([C@@H](C)CO)C(=O)c2cc(NS(=O)(=O)c3ccc(F)cc3)ccc2O1`, the cytotoxicity call was “inactive”.
Consider `Cc1ccc(S(=O)(=O)Nc2ccc3c(c2)C(=O)N([C@@H](C)CO)C[C@H](C)[C@@H](CN(C)Cc2ccc(C(F)(F)F)cc2)OCCCC[C@@H](C)O3)cc1`, for which the cytotoxicity call was “active”.
Next, `O=C(O)c1ccc(O)c(O)c1`: “inactive”.
Then `C[C@@H]1CN([C@H](C)CO)C(=O)c2cc(NC(=O)Nc3cccc4ccccc34)ccc2O[C@H]1CN(C)Cc1ccc(-c2ccccc2)cc1`, with “inactive”; and `Cc1c(/C=N/c2ccc(C(C)C)cc2)sc2ccccc12`, with “inactive”.
Next, `C[C@@H]1CCCCO[C@H](CN(C)Cc2ccc(Cl)c(Cl)c2)[C@@H](C)CN([C@H](C)CO)C(=O)c2cc(NS(=O)(=O)c3ccc(Cl)cc3)ccc2O1`: “inactive”; `C[C@H](CO)N1C[C@H](C)[C@@H](CN(C)S(=O)(=O)c2ccc(F)cc2)OCCCC[C@H](C)Oc2ccc(NC(=O)c3ccccc3)cc2C1=O`: “inactive”; `C[C@H](CO)N1C[C@H](C)[C@@H](CN(C)CC2CCCCC2)OCCCC[C@H](C)Oc2ccc(NC(=O)CCCCCC(=O)Nc3ccccc3N)cc2C1=O`: “inactive”.
